# Results reported in PMC8384837, “Expanding the binding specificity for RNA recognition by a PUF domain”.
# Positions count from the first letter of the chain named.
# What was measured:
# Test in all cases: yeast three-hybrid, YBZ-1, SC-Leu-His + 0.5 mM 3-AT, 4 days
# Conditions in all cases: tags: N-Gal4 AD-HA kept; label: inside an RPR1-promoter hybrid RNA with tandem MS2 sites; ssRNA
# PUM1 PUF domain R3-PWH = PUM1 PUF domain R3-PWH (Homo sapiens, UniProt Q14671 828-1176, C935P;R936W;Q939H)
# Procedure, shortened: (§1)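 Matching RNA elements and Pumilio-1 PUF domain libraries, randomized at the three base-contacting residues of every repeat, were co-expressed from a centromeric plasmid in strain YBZ-1 (LexA–MS2 coat fusion, HIS3 reporter). The repeat regions were PCR-amplified and Illumina-sequenced from cells grown four days on SC-Leu (input) or SC-Leu-His + 0.5 mM 3-AT (selection). The interaction score is the log change in variant frequency from input to selection. It is computed in log2, with a pseudocount of 1 for absent variants.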
# PUM1 PUF domain R3-RNE = PUM1 PUF domain R3-RNE (Homo sapiens, UniProt Q14671 828-1176, C935R;R936N;Q939E)
# Procedure, shortened: as §1
# PUM1 PUF domain R3-EFL = PUM1 PUF domain R3-EFL (Homo sapiens, UniProt Q14671 828-1176, C935E;R936F;Q939L)
# Procedure, shortened: as §1
# PUM1 PUF domain R3-RVS = PUM1 PUF domain R3-RVS (Homo sapiens, UniProt Q14671 828-1176, C935R;R936V;Q939S)
# Procedure, shortened: as §1
# PUM1 PUF domain R3-IWS = PUM1 PUF domain R3-IWS (Homo sapiens, UniProt Q14671 828-1176, C935I;R936W;Q939S)
# Procedure, shortened: as §1
# PUM1 PUF domain R2-LFC = PUM1 PUF domain R2-LFC (Homo sapiens, UniProt Q14671 828-1176, N899L;Y900F;Q903C)
# Procedure, shortened: as §1
# PUM1 PUF domain R5-MRR = PUM1 PUF domain R5-MRR (Homo sapiens, UniProt Q14671 828-1176, C1007M;Q1011R)
# Procedure, shortened: as §1
# PUM1 PUF domain R5-TSR = PUM1 PUF domain R5-TSR (Homo sapiens, UniProt Q14671 828-1176, C1007T;R1008S;Q1011R)
# Procedure, shortened: as §1
# PUM1 PUF domain R5-QQR = PUM1 PUF domain R5-QQR (Homo sapiens, UniProt Q14671 828-1176, C1007Q;R1008Q;Q1011R)
# Procedure, shortened: as §1
# PUM1 PUF domain R5-RKI = PUM1 PUF domain R5-RKI (Homo sapiens, UniProt Q14671 828-1176, C1007R;R1008K;Q1011I)
# Procedure, shortened: as §1
# PUM1 PUF domain R6-NHR = target: T1, PUM1 PUF domain R6-NHR (Homo sapiens, UniProt Q14671 828-1176, Y1044H;Q1047R)
# T1 sequence: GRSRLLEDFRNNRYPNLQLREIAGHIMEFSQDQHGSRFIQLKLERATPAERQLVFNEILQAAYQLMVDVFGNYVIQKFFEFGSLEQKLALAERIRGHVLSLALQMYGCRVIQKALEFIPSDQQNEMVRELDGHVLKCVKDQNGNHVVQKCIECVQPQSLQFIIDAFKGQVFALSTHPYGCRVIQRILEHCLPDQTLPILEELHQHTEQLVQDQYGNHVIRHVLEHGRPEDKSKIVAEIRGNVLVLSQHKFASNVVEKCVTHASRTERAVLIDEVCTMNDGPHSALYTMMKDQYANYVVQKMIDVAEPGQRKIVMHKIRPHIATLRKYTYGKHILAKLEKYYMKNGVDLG
# Procedure, shortened: as §1
# PUM1 PUF domain R6-GYR = target: T2, PUM1 PUF domain R6-GYR (Homo sapiens, UniProt Q14671 828-1176, N1043G;Q1047R)
# T2 sequence: T1 sequence with N216G, H217Y
# Procedure, shortened: as §1
# PUM1 PUF domain R4-WSR = PUM1 PUF domain R4-WSR (Homo sapiens, UniProt Q14671 828-1176, N971W;H972S;Q975R)
# Procedure, shortened: as §1
# PUM1 PUF domain R1-YSR = PUM1 PUF domain R1-YSR (Homo sapiens, UniProt Q14671 828-1176, S863Y;R864S;Q867R)
# Procedure, shortened: as §1
# PUM1 PUF domain R1-RVS = PUM1 PUF domain R1-RVS (Homo sapiens, UniProt Q14671 828-1176, S863R;R864V;Q867S)
# Procedure, shortened: as §1
# PUM1 PUF domain R1-RGS = PUM1 PUF domain R1-RGS (Homo sapiens, UniProt Q14671 828-1176, S863R;R864G;Q867S)
# Procedure, shortened: as §1
# PUM1 PUF domain R5-CQR = PUM1 PUF domain R5-CQR (Homo sapiens, UniProt Q14671 828-1176, R1008Q;Q1011R)
# Procedure, shortened: as §1
# PUM1 PUF domain R8-IFR = PUM1 PUF domain R8-IFR (Homo sapiens, UniProt Q14671 828-1176, N1122I;Y1123F;Q1126R)
# Procedure, shortened: as §1
# PUM1 PUF domain R4-CNI = PUM1 PUF domain R4-CNI (Homo sapiens, UniProt Q14671 828-1176, N971C;H972N;Q975I)
# Procedure, shortened: as §1
# PUM1 PUF domain R6-FYS = target: T3, PUM1 PUF domain R6-FYS (Homo sapiens, UniProt Q14671 828-1176, N1043F;Q1047S)
# T3 sequence: T1 sequence with N216F, H217Y, R220S
# Procedure, shortened: as §1
sequence,measurement,setting,value
GGCUAGAACUAGUGGAUCCCCCGGCGCCCGGCGGCUCGAGCCCGGGUAAGUGUAAUUAGUCUGCAUGCCGCCGGGCGCCAUGCCUGCAGGUCGACUCUAGAAAACAUG,binding signal,PUM1 PUF domain R3-PWH,4.06 log2 enrichment (interaction score)
same,binding signal,PUM1 PUF domain R3-RNE,2.81 log2 enrichment (interaction score)
same,binding signal,PUM1 PUF domain R3-EFL,2.29 log2 enrichment (interaction score)
same,binding signal,PUM1 PUF domain R3-RVS,2.78 log2 enrichment (interaction score)
GGCUAGAACUAGUGGAUCCCCCGGCGCCCGGCGGCUCGAGCCCGGGUAAGUGUAAGUAGUCUGCAUGCCGCCGGGCGCCAUGCCUGCAGGUCGACUCUAGAAAACAUG,binding signal,PUM1 PUF domain R3-IWS,6.08 log2 enrichment (interaction score)
GGCUAGAACUAGUGGAUCCCCCGGCGCCCGGCGGCUCGAGCCCGGGUAAGUGUAAAAAGUCUGCAUGCCGCCGGGCGCCAUGCCUGCAGGUCGACUCUAGAAAACAUG,binding signal,PUM1 PUF domain R2-LFC,3.16 log2 enrichment (interaction score)
GGCUAGAACUAGUGGAUCCCCCGGCGCCCGGCGGCUCGAGCCCGGGUAAGUGUCAAUAGUCUGCAUGCCGCCGGGCGCCAUGCCUGCAGGUCGACUCUAGAAAACAUG,binding signal,PUM1 PUF domain R5-MRR,4.14 log2 enrichment (interaction score)
same,binding signal,PUM1 PUF domain R5-TSR,5.55 log2 enrichment (interaction score)
same,binding signal,PUM1 PUF domain R5-QQR,6.22 log2 enrichment (interaction score)
same,binding signal,PUM1 PUF domain R5-RKI,3.24 log2 enrichment (interaction score)
GGCUAGAACUAGUGGAUCCCCCGGCGCCCGGCGGCUCGAGCCCGGGUAAGUGCAAAUAGUCUGCAUGCCGCCGGGCGCCAUGCCUGCAGGUCGACUCUAGAAAACAUG,binding signal,PUM1 PUF domain R6-NHR,5.94 log2 enrichment (interaction score)
same,binding signal,PUM1 PUF domain R6-GYR,5.76 log2 enrichment (interaction score)
GGCUAGAACUAGUGGAUCCCCCGGCGCCCGGCGGCUCGAGCCCGGGUAAGUGUAUAUAGUCUGCAUGCCGCCGGGCGCCAUGCCUGCAGGUCGACUCUAGAAAACAUG,binding signal,PUM1 PUF domain R4-WSR,1.87 log2 enrichment (interaction score)
GGCUAGAACUAGUGGAUCCCCCGGCGCCCGGCGGCUCGAGCCCGGGUAAGUGUAAAUUGUCUGCAUGCCGCCGGGCGCCAUGCCUGCAGGUCGACUCUAGAAAACAUG,binding signal,PUM1 PUF domain R1-YSR,5.97 log2 enrichment (interaction score)
same,binding signal,PUM1 PUF domain R1-RVS,3.69 log2 enrichment (interaction score)
same,binding signal,PUM1 PUF domain R1-RGS,2.53 log2 enrichment (interaction score)
GGCUAGAACUAGUGGAUCCCCCGGCGCCCGGCGGCUCGAGCCCGGGUAAGUGUUAAUAGUCUGCAUGCCGCCGGGCGCCAUGCCUGCAGGUCGACUCUAGAAAACAUG,binding signal,PUM1 PUF domain R5-CQR,3.55 log2 enrichment (interaction score)
GGCUAGAACUAGUGGAUCCCCCGGCGCCCGGCGGCUCGAGCCCGGGUAAGCGUAAAUAGUCUGCAUGCCGCCGGGCGCCAUGCCUGCAGGUCGACUCUAGAAAACAUG,binding signal,PUM1 PUF domain R8-IFR,4.56 log2 enrichment (interaction score)
GGCUAGAACUAGUGGAUCCCCCGGCGCCCGGCGGCUCGAGCCCGGGUAAGUGUACAUAGUCUGCAUGCCGCCGGGCGCCAUGCCUGCAGGUCGACUCUAGAAAACAUG,binding signal,PUM1 PUF domain R4-WSR,2.55 log2 enrichment (interaction score)
same,binding signal,PUM1 PUF domain R4-CNI,3.63 log2 enrichment (interaction score)
GGCUAGAACUAGUGGAUCCCCCGGCGCCCGGCGGCUCGAGCCCGGGUAAGUGUAAAUAGUCUGCAUGCCGCCGGGCGCCAUGCCUGCAGGUCGACUCUAGAAAACAUG,binding signal,PUM1 PUF domain R5-MRR,1.43 log2 enrichment (interaction score)
same,binding signal,PUM1 PUF domain R3-EFL,5.34 log2 enrichment (interaction score)
same,binding signal,PUM1 PUF domain R6-FYS,2.53 log2 enrichment (interaction score)
same,binding signal,PUM1 PUF domain R6-GYR,6.45 log2 enrichment (interaction score)
GGCUAGAACUAGUGGAUCCCCCGGCGCCCGGCGGCUCGAGCCCGGGUAAGUGUAAAUGGUCUGCAUGCCGCCGGGCGCCAUGCCUGCAGGUCGACUCUAGAAAACAUG,binding signal,PUM1 PUF domain R1-RVS,1.89 log2 enrichment (interaction score)
same,binding signal,PUM1 PUF domain R1-RGS,0.85 log2 enrichment (interaction score)
GGCUAGAACUAGUGGAUCCCCCGGCGCCCGGCGGCUCGAGCCCGGGUAAGUGUAAAUCGUCUGCAUGCCGCCGGGCGCCAUGCCUGCAGGUCGACUCUAGAAAACAUG,binding signal,PUM1 PUF domain R1-YSR,4.84 log2 enrichment (interaction score)
same,binding signal,PUM1 PUF domain R1-RVS,4.31 log2 enrichment (interaction score)
same,binding signal,PUM1 PUF domain R1-RGS,2.68 log2 enrichment (interaction score)
GGCUAGAACUAGUGGAUCCCCCGGCGCCCGGCGGCUCGAGCCCGGGUAAGUGUGAAUAGUCUGCAUGCCGCCGGGCGCCAUGCCUGCAGGUCGACUCUAGAAAACAUG,binding signal,PUM1 PUF domain R5-CQR,0.8 log2 enrichment (interaction score)
